Assay results: PubChem BioAssay AID1159580 (chemical genetic matrix, 2015)
Where “and” joins values, the source holds several entries; their conditions need not be identical. Equal values may be shown once. In all, about 5,500 compounds went through this assay and about 2,000 (36%) were called active. Inconclusive results (about 18%) are left out. Rule as the data show it: active = normalized growth mostly below about 0.91 (no sharp cut-off); inconclusive = no clear call, values can overlap the other calls; inactive = mostly above about 0.92. The list shows a part of the results.

Test: chemical genetic growth profiling, strain panel (AID 1159580);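 also: tested at 20 µM; growth read once vehicle control cultures reached saturation at 30 °C; 1 = growth at the plate median or of vehicle wells; lower values mean less growth of the strain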
Details: S. cerevisiae deletion strains, growth OD

Measured: normalized growth

N[C@@H](CCC(=O)N[C@@H](CS)C(=O)NCC(=O)O)C(=O)O
inactive: locus YAL021C, strain ccr4, hits give low values 1 | locus YAL026C, strain drs2, hits give low values 1.04 | locus YAL030W, strain snc1, hits give low values 0.986 | locus YBL061C, strain skt5, hits give low values 1.01 | locus YBR009C, strain hhf1, hits give low values 0.988 | locus YBR021W, strain FUR4, hits give low values 1.05 | locus YBR023C, strain chs3, hits give low values 1.01 | locus YBR171W, strain sec66, hits give low values 0.981 | locus YBR229C, strain ROT2, hits give low values 1.01 | locus YBR231C, strain swc5, hits give low values 0.972 | locus YBR279W, strain paf1, hits give low values 1 | locus YCL011C, strain gbp2, hits give low values 1.01 | locus YCL016C, strain dcc1, hits give low values 1.02 | locus YCL029C, strain bik1, hits give low values 0.998 | locus YCL061C, strain MRC1, hits give low values 0.99 | locus YCL069W, strain vba3, hits give low values 1.01 | locus YCR088W, strain abp1, hits give low values 0.998 | locus YDL005C, strain med2, hits give low values 0.985 | locus YDL035C, strain GPR1, hits give low values 1.01 | locus YDL040C, strain nat1, hits give low values 0.989 | locus YDL074C, strain BRE1, hits give low values 0.987 | locus YDL101C, strain DUN1, hits give low values 0.991 | locus YDL185W, strain tfp1, hits give low values 0.947 | locus YDL192W, strain arf1, hits give low values 0.988 | locus YDR001C, strain nth1, hits give low values 0.993 | locus YDR069C, strain doa4, hits give low values 0.975 | locus YDR101C, strain arx1, hits give low values 0.992 | locus YDR137W, strain rgp1, hits give low values 1.03 | locus YDR159W, strain sac3, hits give low values 0.943 | locus YDR162C, strain NBP2, hits give low values 0.998 | locus YDR195W, strain ref2 0.927 | locus YDR297W, strain sur2, hits give low values 0.984 | locus YDR318W, strain mcm21, hits give low values 0.993 | locus YDR334W, strain swr1, hits give low values 0.998 | locus YDR335W, strain msn5, hits give low values 0.987 | locus YDR388W, hits give low values 0.998 | locus YDR392W, strain spt3, hits give low values 1 | locus YDR502C, strain sam2, hits give low values 0.987 | locus YEL003W, strain gim4, hits give low values 0.992 | locus YEL037C, strain rad23, hits give low values 0.995 | locus YEL061C, strain CIN8 (second series), hits give low values 0.996 | locus YEL061C, strain CIN8, hits give low values 0.991 | locus YER015W, strain faa2, hits give low values 1 | locus YER016W, strain bim1, hits give low values 1.02 | locus YER110C, hits give low values 0.971 | locus YER111C, strain swi4, hits give low values 1.01 | locus YER155C, strain BEM2 (second series), hits give low values 0.963 | locus YER155C, strain BEM2, hits give low values 0.998 | locus YER167W, strain BCK2, hits give low values 1 | locus YFR010W, strain ubp6, hits give low values 1 | locus YGL078C, strain dbp3, hits give low values 0.99 | locus YGL086W, strain mad1, hits give low values 0.987 | locus YGL167C, strain pmr1, hits give low values 0.988 | locus YGL173C, strain kem1, hits give low values 0.977 | locus YGL227W, strain vid30, hits give low values 0.992 | locus YGL240W, strain doc1, hits give low values 0.973 | locus YGL248W, strain PDE1, hits give low values 0.999 | locus YGL253W, strain hxk2, hits give low values 1.02 | locus YGR135W, strain pre9, hits give low values 0.978 | locus YGR252W, strain gcn5, hits give low values 0.995 | locus YHR013C, strain ard1, hits give low values 0.996 | locus YHR027C, strain rpn1, hits give low values 1.01 | locus YHR030C, strain SLT2, hits give low values 0.992 and 0.922 | locus YHR079C, strain IRE1 (second series), hits give low values 0.985 | locus YHR079C, strain IRE1, hits give low values 0.928 | locus YHR094C, strain hxt1, hits give low values 0.996 | locus YHR129C, strain ARP1, hits give low values 1 | locus YHR142W, strain chs7, hits give low values 1.03 | locus YHR200W, strain rpn10, hits give low values 0.981 | locus YIL066C, strain RNR3, hits give low values 1.01 | locus YIL073C, strain SPO22, hits give low values 0.952 | locus YIL125W, strain kgd1, hits give low values 0.996 | locus YIR030C, strain dcg1, hits give low values 0.991 | locus YJL092W, strain hpr5, hits give low values 0.998 | locus YJL095W, strain BCK1 (second series), hits give low values 1.01 | locus YJL095W, strain BCK1, hits give low values 0.97 and 1.03 | locus YJL115W, strain asf1, hits give low values 0.972 | locus YJL129C, strain trk1, hits give low values 0.975 | locus YJL134W, strain LCB3, hits give low values 0.995 | locus YJL154C, strain vps35, hits give low values 0.998 | locus YJL164C, strain tpk1, hits give low values 1.01 | locus YJL166W, strain qcr8, hits give low values 0.973 | locus YJL168C, strain set2, hits give low values 0.994 | locus YJL187C, strain SWE1 (second series), hits give low values 0.987 | locus YJR043C, strain POL32, hits give low values 0.992 | locus YJR066W, strain TOR1, hits give low values 0.923
